Laboratory results as given in PubChem BioAssay (NCATS).
Records with an inconclusive call do not appear. A number with no mark means an inactive call. Calls of active or inactive are those of the source. The call rests on the fitted dose curve; in most records, active means well fitted curve in the direction sought with a large enough effect; inconclusive means small, poorly fitted or top-dose-only effect, or another doubt; inactive means no such curve, though single readings can be large; an effect the other way counts as inactive or inconclusive.

Columns and labels:
C33A = assay: Primary qHTS to identify gynecologic anti-cancer compounds using libraries of approved drugs and bioactive compounds (AID 1345084); conditions: Gynecologic cancer cell panel viability, ATPlite luminescence, 48 h; series mostly up to 57.5 µM; further: nearly all actives have a fitted effect of over 55% in size
Procedure, shortened: (§1)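 Cells, 1,000 per well, were allowed to settle for 16 h at 37 C before compound addition. Five concentrations were tested for 48 h, and viability was read by ATPlite luminescence after 15 min at room temperature.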

CASKI = assay: as above; conditions: Gynecologic cancer cell panel viability, ATPlite luminescence, 48 h; series mostly up to 57.5 µM
Procedure, shortened: as §1

Es-2 = assay: as above; conditions: Gynecologic cancer cell panel viability, ATPlite luminescence, 48 h; series mostly up to 57.5 µM
Procedure, shortened: as §1

Hek293T = assay: as above; conditions: Gynecologic cancer cell panel viability, ATPlite luminescence, 48 h, control line for the selectivity index; series mostly up to 57.5 µM
Procedure, shortened: as §1

OV90 = assay: as above; conditions: Gynecologic cancer cell panel viability, ATPlite luminescence, 48 h; series mostly up to 57.5 µM
Procedure, shortened: as §1

PA-1 = assay: as above; conditions: Gynecologic cancer cell panel viability, ATPlite luminescence, 48 h; series mostly up to 57.5 µM
Procedure, shortened: as §1

Tov-21-G = assay: as above; conditions: Gynecologic cancer cell panel viability, ATPlite luminescence, 48 h; series mostly up to 57.5 µM
Procedure, shortened: as §1

Tov112D = assay: as above; conditions: Gynecologic cancer cell panel viability, ATPlite luminescence, 48 h; series mostly up to 57.5 µM
Procedure, shortened: as §1

HeLa = assay: as above; conditions: Gynecologic cancer cell panel viability, ATPlite luminescence, 48 h; series mostly up to 57.5 µM
Procedure, shortened: as §1

SKOV3 = assay: as above; conditions: Gynecologic cancer cell panel viability, ATPlite luminescence, 48 h; series mostly up to 57.5 µM
Procedure, shortened: as §1

[1] = qHTS assay to identify inhibitors of the type 1 interferon - major histocompatibility complex class I in skeletal muscle: Counter screen cell viability and HiBit confirmation (AID 1347412); conditions: iHSKM muscle cells + IFN-b, HiBiT or CellTiter-Glo, 24 h; further: nearly all actives have a fitted effect of over 60% in size
Procedure, shortened: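 Human myoblast knock-in line, 4.0 ng/ml IFN-beta stimulation, 24 h compound treatment. Endpoints: HiBiT lytic luminescence (HLA-B level) and CellTiter Glo (ATP). Dosing 12 concentrations, 3-fold steps, 46 uM highest final.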

JEG-3 = assay: Primary qHTS to identify gynecologic anti-cancer compounds using libraries of approved drugs and bioactive compounds (AID 1345084); conditions: Gynecologic cancer cell panel viability, ATPlite luminescence, 48 h; series mostly up to 57.5 µM; further: nearly all actives have a fitted effect of over 55% in size
Procedure, shortened: as §1

CAOV3 = assay: as above; conditions: Gynecologic cancer cell panel viability, ATPlite luminescence, 48 h; series mostly up to 57.5 µM
Procedure, shortened: as §1
On the % scale 0 is the no-effect control and ±100 the full control effect; potency means the concentration at half of the fitted maximal effect.

In the case of `CC1CCC2C(C(=O)O)=COC(O[C@@H]3O[C@H](CO)[C@@H](O)[C@H](O)[C@H]3O)C12` (stereo not given in full), the Potency (C33A) is reported as “inactive”, the Potency (CASKI) is reported as “inactive” and the Potency (Es-2) is reported as “inactive”. For the same compound, the Potency (Hek293T) was “inactive”, the Potency (OV90) was “inactive” and the Potency (PA-1) was “inactive”. For the same compound, the Potency (Tov-21-G) was “inactive” and the Potency (Tov112D) was “inactive”.
For `NC[C@@](O)(c1ccc(Cl)cc1)c1ccc(-c2cn[nH]c2)cc1`, the Potency (C33A) was 22.4 µM (active), the Potency (CASKI) was 28.2 µM (active) and the Potency (HeLa) was 25.1 µM (active). For the same compound, the Potency (Hek293T) was 28.2 µM (active), the Potency (PA-1) was 15.8 µM (active) and the Potency (SKOV3) was 20 µM (active). The Potency (Tov-21-G) was 10 µM (active), the Potency (Tov112D) was 25.1 µM (active) and the Potency ([1]; HiBiT) was 6.25 µM (active). The Potency ([1]; Viability) was 8.83 µM (active).
With `CCN1CCN(Cc2ccc(NC(=O)c3ccc(C)c(/C=C/c4cnc5[nH]ccc5c4OC)c3)cc2C(F)(F)F)CC1` the Potency (C33A) was 14.1 µM (active), the Potency (CASKI) was 12.6 µM (active) and the Potency (Es-2) was 10 µM (active). For the same compound, the Potency (HeLa) was 15.8 µM (active), the Potency (JEG-3) was “inactive” and the Potency (OV90) was 17.8 µM (active). For the same compound, the Potency (PA-1) was 5.62 µM (active), the Potency (SKOV3) was 8.91 µM (active) and the Potency (Tov-21-G) was 2.51 µM (active). The Potency ([1]; HiBiT) was 6.25 µM (active) and the Potency ([1]; Viability) was 14 µM (active).
In the case of `C=C1C(=O)OC2/C=C(\CO)CC/C=C(\C=O)CC(OC(=O)CC(C)C)C12` (stereo not given), the Potency (C33A) is reported as “inactive”, the Potency (CASKI) is reported as “inactive” and the Potency (HeLa) is reported as “inactive”. The Potency (Hek293T) was “inactive”, the Potency (JEG-3) was “inactive” and the Potency (OV90) was “inactive”. For the same compound, the Potency (Tov112D) was “inactive”.
In the case of `CC(C)(C)c1ccc(S(=O)(=O)NCc2ccc(C(=O)Nc3cccnc3)cc2)cc1`, the Potency (C33A) is reported as 7.94 µM (active), the Potency (Es-2) is reported as 3.55 µM (active) and the Potency (HeLa) is reported as 1.78 µM (active). The Potency (JEG-3) was 2.24 µM (active), the Potency (OV90) was 3.98 µM (active) and the Potency (PA-1) was 1.12 µM (active). For the same compound, the Potency (SKOV3) was 7.08 µM (active) and the Potency (Tov-21-G) was 1.78 µM (active).
For `C=CC(=O)N1CCN(C(=O)CNc2cc(I)c(Cl)cc2O)CC1`, the Potency (C33A) was “inactive”, the Potency (Es-2) was “inactive” and the Potency (HeLa) was “inactive”. The Potency (Hek293T) was “inactive”, the Potency (JEG-3) was “inactive” and the Potency (OV90) was “inactive”. For the same compound, the Potency (PA-1) was “inactive”, the Potency (SKOV3) was “inactive” and the Potency (Tov-21-G) was “inactive”. For the same compound, the Potency (Tov112D) was “inactive”.
For `COc1ccc(/C=C/C(=O)O[C@@H]2[C@@H](O)[C@H](C)O[C@@H](O[C@H]3[C@@H]4C=CO[C@@H](O[C@H]5O[C@@H](CO)[C@H](O)[C@@H](O)[C@@H]5O)[C@@H]4[C@@]4(CO)O[C@@H]34)[C@@H]2OC(C)=O)cc1`, the Potency (C33A) was “inactive”, the Potency (Es-2) was “inactive” and the Potency (HeLa) was “inactive”. For the same compound, the Potency (Hek293T) was “inactive”, the Potency (JEG-3) was “inactive” and the Potency (OV90) was “inactive”. For the same compound, the Potency (PA-1) was “inactive”, the Potency (SKOV3) was “inactive” and the Potency (Tov-21-G) was “inactive”. The Potency (Tov112D) was “inactive”.
In the case of `CCCCNc1ncc2c(-c3ccc(CN4CCN(C)CC4)cc3)cn(C3CCC(O)CC3)c2n1` (stereo not given), the Potency ([1]; Viability) is reported as 7.01 µM (active).
In the case of `CN1CCN(c2ccc(C(=O)Nc3n[nH]c4ccc(Cc5cc(F)cc(F)c5)cc34)c(NC3CCOCC3)c2)CC1`, the Potency ([1]; Viability) is reported as 27.9 µM (active).
With `Cc1cccc(/C=N/Nc2cc(N3CCOCC3)n3nc(-c4ccncc4)cc3n2)c1` the Potency (CAOV3) was 8.91 µM (active), the Potency (OV90) was 2 µM (active) and the Potency (Tov112D) was 3.98 µM (active).
For `CCN(CC)CCN(Cc1ccc(-c2ccc(C(F)(F)F)cc2)cc1)C(=O)Cn1c(SCc2ccc(F)cc2)nc(=O)c2c1CCC2`, the Potency (CAOV3) was 12.6 µM (active), the Potency (CASKI) was 25.1 µM (active) and the Potency (PA-1) was 28.2 µM (active). The Potency (SKOV3) was 7.94 µM (active) and the Potency (Tov112D) was 35.5 µM (active).
For `CC(Nc1ncnc2nc[nH]c12)c1cc2cccc(Cl)c2c(=O)n1-c1ccccc1` (stereo not given), the Potency (CAOV3) was “inactive”, the Potency (Es-2) was “inactive” and the Potency (HeLa) was “inactive”. The Potency (JEG-3) was “inactive”, the Potency (OV90) was “inactive” and the Potency (PA-1) was “inactive”. For the same compound, the Potency (Tov-21-G) was “inactive” and the Potency (Tov112D) was “inactive”.
With `COc1cc(N2CCC(N3CCN(C)CC3)CC2)ccc1Nc1ncc(Cl)c(-c2c[nH]c3ccccc23)n1` the Potency (CAOV3) was 11.2 µM (active), the Potency (CASKI) was 8.91 µM (active) and the Potency (Es-2) was “inactive”. The Potency (HeLa) was 8.91 µM (active), the Potency (OV90) was 15.8 µM (active) and the Potency (SKOV3) was 3.98 µM (active). For the same compound, the Potency (Tov-21-G) was 8.91 µM (active) and the Potency (Tov112D) was 20 µM (active).
With `CCC1=CC2CN(C1)Cc1c([nH]c3ccccc13)[C@@](C(=O)OC)(c1cc3c(cc1OC)N(C)[C@H]1[C@@](O)(C(=O)OC)[C@H](OC(C)=O)[C@]4(CC)C=CCN5CC[C@]31[C@@H]54)C2` (stereo not given in full) the Potency (CAOV3) was “inactive”, the Potency (CASKI) was “inactive” and the Potency (Es-2) was 0.282 µM (active). For the same compound, the Potency (HeLa) was 0.126 µM (active), the Potency (Tov-21-G) was 0.0891 µM (active) and the Potency (Tov112D) was 0.0708 µM (active).
For `COC(=O)N1CCC(n2ncc3c(N4CCOCC4)nc(-c4ccc(NC(=O)Nc5ccc(CO)cc5)cc4)nc32)CC1`, the Potency (CASKI) was 1.12 µM (active), the Potency (Es-2) was 1 µM (active) and the Potency (HeLa) was 2.51 µM (active). The Potency (Hek293T) was 0.282 µM (active), the Potency (JEG-3) was 15.8 µM (active) and the Potency (OV90) was 0.794 µM (active). The Potency (PA-1) was 2.51 µM (active) and the Potency (SKOV3) was 0.282 µM (active).
For `CC[C@]12C=CCN3CC[C@@]4(c5cc([C@@]6(C(=O)OC)C[C@H]7C[C@@H](C(C)(F)F)CN(Cc8c6[nH]c6ccccc86)C7)c(OC)cc5N(C)[C@H]4[C@@](O)(C(=O)OC)[C@@H]1OC(C)=O)[C@@H]32`, the Potency (CAOV3) was “inactive”, the Potency (Es-2) was 1 µM (active) and the Potency (HeLa) was 0.631 µM (active). The Potency (PA-1) was 0.355 µM (active), the Potency (Tov-21-G) was 0.562 µM (active) and the Potency (Tov112D) was 0.251 µM (active).
In the case of `C#CCN(Cc1cc2c(=O)n(C)c(CN3CCN(C)CC3)nc2cc1Cl)c1ccc(C(=O)NCc2cccnc2)cc1`, the Potency (CAOV3) is reported as 44.7 µM (active) and the Potency (OV90) is reported as “inactive”.
In the case of `C#CCN(Cc1cc2c(=O)[nH]c(C)nc2cc1Br)c1ccc(C(=O)NCc2cccnc2)cc1`, the Potency (CASKI) is reported as 0.447 µM (active).
In the case of `CC1(C)C2CC(OC3OC(COC4OCC(O)(CO)C4O)C(O)C(O)C3O)C1(C)CC2O` (stereo not given), the Potency (CAOV3) is reported as “inactive”, the Potency (CASKI) is reported as “inactive” and the Potency (OV90) is reported as “inactive”.
With `COc1cc(N2CCOCC2)ccc1Nc1ncc(Cl)c(Nc2ccccc2NS(C)(=O)=O)n1` the Potency (CAOV3) was 3.55 µM (active), the Potency (CASKI) was 8.91 µM (active) and the Potency (HeLa) was 3.16 µM (active). For the same compound, the Potency (PA-1) was 2.82 µM (active) and the Potency (Tov-21-G) was 3.16 µM (active).
With `Cc1ccc(NC(=O)Nc2cc(C(F)(F)F)ccc2F)cc1Nc1ccc2c(c1)NC(=O)/C2=C\c1ccc[nH]1` the Potency (CASKI) was “inactive”, the Potency (Es-2) was “inactive” and the Potency (HeLa) was “inactive”. For the same compound, the Potency (Hek293T) was “inactive”, the Potency (JEG-3) was “inactive” and the Potency (OV90) was “inactive”. The Potency (PA-1) was “inactive”, the Potency (Tov-21-G) was “inactive” and the Potency (Tov112D) was “inactive”. For the same compound, the Potency ([1]; HiBiT) was 31.3 µM (active) and the activity change, negative = inhibition ([1]; Viability, at 45.9 µM (top of the series)) was -28%.
In the case of `CNC(=O)c1ccccc1Nc1nc(Nc2ccc3c(c2OC)CCCC(N2CCN(CCO)CC2)C3)ncc1Cl` (stereo not given), the Potency (CAOV3) is reported as 10 µM (active), the Potency (CASKI) is reported as 17.8 µM (active) and the Potency (JEG-3) is reported as “inactive”. For the same compound, the Potency (PA-1) was 11.2 µM (active), the Potency (SKOV3) was 3.98 µM (active) and the Potency (Tov-21-G) was 10 µM (active).
For `CC(C)c1nc(-c2ccc(NC(=O)Nc3cccc(C(F)(F)F)c3)c3ccccc23)c2c(N)nccn12`, the Potency (CAOV3) was 22.4 µM (active), the Potency (Es-2) was 12.6 µM (active) and the Potency (HeLa) was 31.6 µM (active). For the same compound, the Potency (Hek293T) was 15.8 µM (active), the Potency (JEG-3) was “inactive” and the Potency (OV90) was 1.58 µM (active). The Potency (PA-1) was 12.6 µM (active) and the Potency (SKOV3) was 28.2 µM (active).
With `COc1cc(C(=O)NC2CCN(C)CC2)ccc1Nc1ncc2c(n1)N(C1CCCC1)CC(F)(F)C(=O)N2C` the Potency (CAOV3) was 25.1 µM (active), the Potency (OV90) was 22.4 µM (active) and the Potency (PA-1) was 0.251 µM (active). For the same compound, the Potency (SKOV3) was 15.8 µM (active).
